Source: PubChem
MCF10A rerep = inducers of DNA re-replication in MCF 10A breast cells | Potency, µM (titrated, usually from 46.1 µM), hits mostly activators | AID 624296 | MCF 10A DNA re-replication, Hoechst nuclear intensity, 48 h | actives 2.9% (n = 350,000); also: nearly all actives have a fitted effect of over 50% in size
KCNH2 3.1 block = KCNH2 3.1 (human) potassium channel inhibition; actives 0.95% (n = 340,000); activity change, % (tested at about 1.8 µM); U2OS KCNH2 3.1, thallium flux FluxOr; stronger effect = lower value; AID 720553;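 active = maximum activity change below -70%; inconclusive = maximum activity change from -70% to -50%; inactive = maximum activity change above -50%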;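 also: thallium influx rate constant from kinetic fluorescence after stimulation buffer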
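Measured as rate of thallium-driven FluxOr signal in transduced U2OS cells carrying the 3.1 channel, read kinetically for 2 min upon stimulation; values are rate constants scaled to DMSO control wells.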
hERG WT inh = blocks the wildtype human KCNH2 potassium channel | Q12809 | U2OS, BacMam KCNH2, thallium flux FluxOr; stronger effect = lower value | activity change, % at 1.84 µM | actives 0.37% (n = 340,000);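 active = maximum activity change below -70%; inconclusive = maximum activity change between -70% and -50%; inactive = maximum activity change above -50%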
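U2OS cells transduced with wild-type KCNH2 virus are loaded with FluxOr dye for 45 min, and thallium flux is measured in kinetic reads before and after stimulation buffer. Rate constants are normalized to DMSO controls.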
KB-V1 cytotox = KB-V1 MDR subline cytotoxicity. KB-V1 MDR cells viability, CellTiter-Glo, 72 h. Potency, µM (top dose mostly 46.1 µM), actives largely listed as cytotoxic. actives 3.4% (n = 400,000). AID 1347076; also: nearly all actives have a fitted effect of over 60% in size
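Compound-treated KB-V1 multidrug-resistant cells, 72 h, 37 degrees C; viability by CellTiter-Glo. Fitted qHTS curves give the values.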
SW480 rereplic = inducers of DNA re-replication in SW480 colon cancer cells; Potency, µM (doses to about 46.1 µM), usual class: activators; AID 624297; actives 1.8% (n = 340,000); SW480 DNA re-replication, Hoechst DNA content imaging, 48 h; also: nearly all actives have a fitted effect of over 55% in size
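Treated cells incubate 48 hr (37 C, 5% CO2), are stained 40 min with Hoechst, and nuclear fluorescence is enumerated; a rise in nuclei with high DNA signal marks re-replication.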
KB-3-1 tox = KB-3-1 parental cell cytotoxicity | KB-3-1 viability, CellTiter-Glo ATP luminescence, 72 h | actives 1.4% (n = 400,000) | Potency, µM (titrated, usually from 46.1 µM), actives largely listed as cytotoxic; also: nearly all actives have a fitted effect of over 60% in size
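Screening of KB-3-1 cells (DMEM, 10% FBS, phenol-red free) ran from lowest to highest compound concentration; after 72 h at 37 °C viability was read luminescently and curves fitted.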
A number is an active result; – = inactive; ? = inconclusive; · = not tested or not shown; ! = not active in a repeat; [ ] = dose if it differs, or a comment. An excerpt weighted towards active compounds, which were near 7.6% of everything screened. Unless noted, calls follow the shape of the dose curve; as a rule, active = well fitted curve in the direction sought with a large enough effect; inconclusive = small, poorly fitted or top-dose-only effect, or another doubt; inactive = no such curve, though single readings can be large; an effect the other way counts as inactive or inconclusive.

SMILES	MCF10A rerep	KCNH2 3.1 block	hERG WT inh	KB-V1 cytotox	SW480 rereplic	KB-3-1 tox
CNC1=CC(=O)CC(c2ccccc2)C1 (stereo unspecified)	?	–	–	–	?	–
COc1ccc(-c2cc(C(F)(F)F)c(C#N)c(SCC(=O)Nc3cccc(C)c3)n2)cc1	·	·	·	?	·	–
C=CCn1c(SCc2nc3ccccc3[nH]2)nnc1-c1ccc(OC)cc1	–	–	–	4.6µM	–	–
Cc1ccsc1C(=O)C1CCCN(Cc2cc(F)ccc2-n2cccn2)C1 (stereo unspecified)	–	-81	–	?	–	–
COc1cc(-c2noc(C)c2C#Cc2nccn2C)cc(OC)c1OC	16µM	–	–	4.6µM!	?	9.2µM!
CC(=O)N1CCOc2ccc(S(=O)(=O)N3CCC(C(=O)Nc4ccc(F)cc4)CC3)cc21	–	–	–	–	–	–
COc1ccc(-c2nc(-n3c(C)c(C(C)=O)c(C(C)=O)c3C)sc2C)cc1OC	?	–	–	15µM	–	–
COc1ccccc1-c1cc(NC(C)=O)c2ncc(-c3cccc(C(C)=O)c3)n2c1	·	·	·	–	·	?
CCCN1CCC(=O)N(CCC#N)CC1	·	·	·	–	·	–
C/C(=N\NC(=O)c1c[nH]c2ccccc12)c1ccco1	2.3µM	–	–	–	2.9µM	–
CC1CCCCN1CCCNC(=O)CN1C(=O)c2cccnc2Oc2ccc(Cl)cc21 (stereo unspecified)	–	–	–	–	–	–
CC1Cc2cc(S(=O)(=O)NCCC(=O)NCc3ccc(F)cc3)ccc2N1C(=O)C1CC1 (stereo unspecified)	–	–	-87.0	–	–	–
O=C(CSCc1ccccc1)NC1CCSC1=O (stereo unspecified)	?	–	–	–	–	–
Cc1cc2c(cc1C)N(C(=O)CSC1=NCCS1)C(C)(C)c1ssc(=S)c1-2	–	–	–	16.4µM	–	–
COCCNc1nc2nonc2nc1N(C)Cc1cccc2cnccc12	–	–	–	–	4.6µM	–
COc1ccccc1-c1cc(C(F)(F)F)nc(S(=O)(=O)CCCC(=O)Nc2cc(OC)c(OC)c(OC)c2)n1	·	·	·	?	·	–
CCCCCc1cc(=O)oc2c(C(CCN3CCCCC3)c3ccc4c(c3)OCO4)c(OC)cc(OC)c12 (stereo unspecified)	–	–	-80	–	?	–
CNc1nc(N2CCc3ccccc32)ncc1F	–	–	–	1.6µM	–	?
Cc1ccc(S(=O)(=O)c2cc3c(=O)n4ccccc4nc3n(C)c2=N)cc1	?	–	–	6.5µM	?	–
COc1ccc(C)cc1NC(C)C(=O)c1c[nH]c2ccccc12 (stereo unspecified)	·	·	·	–	·	–
Cc1cccc(CNC(=O)C2CCC(=O)N(C3CC3)C2)c1 (stereo unspecified)	–	–	–	–	–	–
O=C1/C(=C/c2ccccc2)CSc2sccc21	–	–	–	–	–	–
O=C(Nc1ccc(OCC(=O)N2CCOCC2)cc1)Nc1cccc2ccccc12	–	–	–	–	–	–
Cc1sc2ccccc2[n+]1CCCC[n+]1c(C)sc2ccccc21	·	·	·	–	·	–
COc1ccc2c(c1)c1nc3ccccc3nc1n2Cc1ccc(OC)c(OC)c1	8.2µM	–	–	–	–	–
SMILES	MCF10A rerep	KCNH2 3.1 block	hERG WT inh	KB-V1 cytotox	SW480 rereplic	KB-3-1 tox
COc1ccc(/C(N)=N/OC(=O)Cc2ccc(C)cc2)cc1OC	?	–	·	–	2.91µM	–
CCOc1ccc(-c2cccc(NS(=O)(=O)c3ccc(Cl)s3)c2)nn1	·	·	·	–	·	–
CC(=O)Oc1ccc(-c2csc(Nc3ccc(S(N)(=O)=O)cc3)n2)cc1	–	–	–	–	–[1.84 µM]	–
O=C(CCl)Nc1ccc(Oc2cnc3ccccc3n2)cc1	?	–	–	15µM	?	6.5µM
Cc1ccccc1Nc1nc(N)nc(COC(=O)c2cccc(S(=O)(=O)N(C)C)c2)n1	?	–	–	18µM	–	–
Cc1cc(N2CCN(c3cccc(C(F)(F)F)c3)CC2)n2ncnc2n1	–	–	–	–	–	?
COc1cccc(CNC(=O)c2cccc(NC(=O)C3=C(C)OCCS3)c2)c1	–	–	–	–	–	–
COc1cccc(CNc2cccc(C(F)(F)F)c2)c1O	–	–	–	–	–	20.6µM
COc1ccc(NC(=O)c2sc3nc(N4CCCC4)c4c(c3c2N)CC(C)(C)OC4)c(OC)c1	?	–	–	–	2.9µM	–
CS(=O)(=O)c1ccccc1C(=O)N(CCc1ccccc1)Cc1ccccc1	–	–	–	?	–	–
COC(=O)CCc1cccc(CCC(=O)OC)c1	–	–	–	?	–	–
CCCCOc1ccc(/C=N/Nc2cc(N3CCOCC3)nc(C)n2)cc1	–	-95	–	–	–	–
COC(=O)c1ccc(NS(=O)(=O)c2ccc3[nH]c4c(c3c2)CCCC4)cc1	·	·	·	–	·	–
CCN(CC)S(=O)(=O)c1ccc2c(c1)N(CC(=O)NCCCN1CCN(c3cc(Cl)ccc3C)CC1)C(=O)CO2	·	·	·	13µM	·	?
Cc1nc(-c2cccnc2)sc1C(=O)Nc1ccc(C(F)(F)F)cc1	–	–	–	?	–	–
COc1ccccc1-c1cc(C(F)(F)F)nc(S(=O)(=O)CCCC(=O)N2CCOCC2)n1	3.3µM	–	–	?	?	16µM
c1cncc(-c2nn3c(Cn4nnc5ccccc54)nnc3s2)c1	–	–	–	?	–	–
COc1ccc(C[C@H]2CN3C(=NC[C@@H]3C(C)C)N2CCNC(=O)c2ccc(C)c(Br)c2)cc1	–	-100	-114	?	–	?
C=CCn1c(SCc2csc(-c3ccc(Cl)cc3)n2)nnc1-c1ccccc1OC	?	–	–	21µM	·	?
Cc1ccccc1OCC(=O)Nc1ccc2c(c1)n(C)c(=O)n2C	–	–	–	13µM	–[1.84 µM]	–
CCSc1nc2c(c(=O)[nH]c(=O)n2C)n1Cc1ccc(Cl)cc1	–	–	–	7.31µM	–	?
